From PubChem BioAssay
TDP1 cell noCPT: qHTS for Inhibitors of human tyrosyl-DNA phosphodiesterase 1 (TDP1): qHTS in cells in absence of CPT; DT40 Tdp1-/- hTDP1 cells, no CPT, ATP luminescence, 48 h; Potency, µM (highest dose often 46.2 µM), actives largely listed as inhibitors; 420,000 compounds, 15% hits; AID 686978, 2013; also: nearly all actives have a fitted effect of over 55% in size
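Stably hTDP1-transfected Tdp1-null chicken DT40 cells were treated with library compounds minus camptothecin and grown for at least 48 hr at 37 °C, after which cellular ATP was quantified by luminescence.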
KB-3-1 tox: kills parental KB-3-1 adenocarcinoma cells | KB-3-1 viability, CellTiter-Glo ATP luminescence, 72 h | Potency, µM (series often up to 46.1 µM), actives largely listed as cytotoxic | 400,000 compounds, 1.4% hits | AID 1347075; also: nearly all actives have a fitted effect of over 60% in size
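72 h, 37 °C compound treatment of KB-3-1 parental cells; CellTiter-Glo added, 10 min, luminescence read. Data corrected against DMSO-only plates and normalized before curve fitting.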
KB-V1 cytotox: kills drug-selected multidrug resistant KB-V1 cells. 400,000 compounds, 3.4% hits. Potency, µM (titrated, usually from 46.1 µM), hits mostly cytotoxic. KB-V1 MDR cells viability, CellTiter-Glo, 72 h; also: nearly all actives have a fitted effect of over 60% in size
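Compound-treated KB-V1 multidrug-resistant cells, 72 h, 37 degrees C; viability by CellTiter-Glo. Fitted qHTS curves give the values.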
TDP1 cell CPT: growth inhibition of DT40 Tdp1-/-;hTDP1 cells with camptothecin (screen for TDP1 inhibitors) | 420,000 compounds, 12% hits | chicken DT40 Tdp1-/-;hTDP1 cells + 20 nM CPT, ATP luminescence, 48 h | Potency, µM (doses to about 46.2 µM), most hits filed as inhibitors | AID 686979; also: nearly all actives have a fitted effect of over 55% in size
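Cell growth measured by CellTiter-Glo luminescence after a minimum 48 h, 37 C compound exposure with 20 nM CPT in Tdp1-knockout DT40 cells stably expressing hTDP1, seeded 400/well; qHTS titration format.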
HT1080 IDH1KD tx: toxicity to HT-1080 IDH1 knockdown cells (counter line) | 360,000 compounds, 2% hits | HT-1080 IDH1 knockdown viability, ATP luminescence, 48 h | Potency, µM (top dose mostly 46.1 µM), actives largely listed as cytotoxic
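Assay cells: HT-1080 with IDH1 knockdown, 750 per well, RPMI/5% FBS. Exposure: 48 h at 37 °C following 2 h pre-incubation. Read: CellTiter-Glo luminescence; fitted concentration-response, curve class assigned.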
HT1080NT lethal: kills 2HG-producing HT-1080-NT fibrosarcoma cells; HT-1080-NT fibrosarcoma viability, CellTiter-Glo ATP luminescence, 48 h; Potency, µM (titrated, usually from 46.1 µM), actives largely listed as cytotoxic; 360,000 compounds, 1.6% hits;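 also: NT is the 2HG producing partner of a matched IDH1 knockdown line; nearly all actives have a fitted effect of over 55% in size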
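HT-1080-NT fibrosarcoma cells (2HG-overproducing), 750 cells/well in RPMI with 5% FBS, dosed after 2 h and incubated 48 h at 37C. CellTiter-Glo luminescence normalized to DMSO and no-cell wells; concentration-response curves fitted and classed.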
Hits are given with their value; - = inactive; ? = inconclusive; . = not tested or not shown; [ ] = another dose, or the depositor's remark. Shown are actives, neighbours in structure and some others; about 19% of the full set was active somewhere. Calls follow the shape of the dose curve; as a rule, active = well fitted curve in the direction sought with a large enough effect; inconclusive = small, poorly fitted or top-dose-only effect, or another doubt; inactive = no such curve, though single readings can be large; an effect the other way counts as inactive or inconclusive.

SMILES | TDP1 cell noCPT | KB-3-1 tox | KB-V1 cytotox | TDP1 cell CPT | HT1080 IDH1KD tx | HT1080NT lethal
CC1Sc2ccc(S(=O)(=O)CCC(=O)NC(C)c3ccccc3)cc2NC1=O (centres undefined) | - | - | - | - | - | -
COCCN1C(=O)CCC1(C)c1nnnn1Cc1ccccc1 (centres undefined) | - | - | - | - | - | -
CC(C)CNc1nc(Oc2ccc(OCC(N)=O)nn2)nc(N2CCOCC2)n1 | - | . | . | - | . | .
O=C(NCc1cccc(F)c1)c1cccc2c1C(=O)c1ccc(N3CCOCC3)cc1S2(=O)=O | ? | - | - | ? | - | -
COc1cc(C(=O)O/N=C2\C=CC(=O)C(C)=C2)cc(OC)c1OC | 16µM | ? | ? | 6.5µM | ? | 23µM
COc1cc(Cn2c3ccc(NC(=O)CC(C)C(F)(F)F)cc3c(=O)n2C)ccc1F (centres undefined) | 16µM | - | - | ? | - | -
Cc1cccc[n+]1CC(=O)/C=C1\N(C)c2ccccc2C1(C)C | 3.3µM | 4.1µM | - | 3.3µM | ? | -
Cc1cccc(OCC(=O)NC(=S)NNC(=O)c2ccncc2)c1 | ? | - | - | ? | - | -
CNCCC=C1c2ccccc2CCc2ccccc21 | 20.6µM | - | 20.6µM | 9.2µM | ? | 23.1µM
O=c1nc(-c2ccccc2)c2cc(SC(F)F)ccc2[nH]1 | 0.41µM | - | - | - | - | -
Nc1cc(=O)nc(SCC(=O)Nc2ccc(F)cc2)n1-c1ccccc1Cl | - | ? | - | - | . | .
O=c1c(-c2ccc(F)cc2)nc2cnc(N3CCNCC3)nc2n1-c1ccccc1 | ? | . | . | 15µM | . | .
FC(F)(F)c1cccc(Cc2noc(CN(Cc3ccccn3)CC3CCCO3)n2)c1 (centres undefined) | 20.6µM | - | - | 20.6µM | - | -
COc1ccc(CN2CCC2(C)C(=O)NCCNC(C)=O)c2ccccc12 (centres undefined) | - | - | - | - | - | -
c1ccc2c(N3CCCCC3)nc(N3CCCCC3)nc2c1 | ? | ? | ? | 18µM | - | -
Nc1sccc1C(=O)NCc1ccccc1 | 15µM | - | - | - | - | -
COc1ccccc1Nc1cc(N2CCOCC2)c2nonc2c1[N+](=O)[O-] | ? | - | ? | - | - | -
Cc1cn([C@H]2C[C@H](O)[C@@H](CO)O2)c(=O)[nH]c1=O | - | . | . | - | . | .
CN(C)c1ccc(CNC(=O)C2(C)Cc3c(-c4ccc5c(c4)OCO5)ccnc3O2)cc1 (centres undefined) | 3.66µM | 7.31µM | 11.6µM | 4.61µM | ? | ?
COc1ccc(S(=O)(=O)N(CC(=O)NCCSc2ccccc2)c2ccc(C)cc2)cc1 | 13µM | ? | - | 18µM | . | .
CCCCn1nc(C(=O)NCC(=O)Nc2c(C)cccc2C)c2ccccc2c1=O | ? | - | 1.6µM | ? | - | -
CC1=C(C(=O)OC2CCCC2)C(c2coc3ccc(C)cc3c2=O)C2=C(CCCC2=O)N1 (centres undefined) | 21µM | - | - | ? | - | -
COc1ccccc1C(CC(=O)O)c1ccc2c(c1)OCO2 (centres undefined) | - | - | - | - | - | -
CCCNC(=O)C1(C)CCCN(C(=O)c2cc(F)ccc2C)C1 (centres undefined) | - | - | - | - | - | -
Cc1cccc(C)c1Nc1nnc(SCC(=O)Nc2ncc(C(F)(F)F)cc2Cl)s1 | - | - | ? | 2.1µM | - | ?
SMILES | TDP1 cell noCPT | KB-3-1 tox | KB-V1 cytotox | TDP1 cell CPT | HT1080 IDH1KD tx | HT1080NT lethal
c1cncc(-c2cc(-n3ccnc3)ncn2)c1 | - | . | . | ? | . | .
CC(C)(C)S(=O)N1Cc2cc(C(=O)NCc3ccc4c(c3)OCO4)nc(-c3cccc(-c4ccccc4)c3)c2[C@@H]1CCO (some centres undefined) | ? | - | - | 23µM | - | -
O=C(OCc1c(Cl)nc2sccn12)c1cc2c(s1)CCCC2 | ? | - | - | 14µM | - | -
CCN(CC)S(=O)(=O)c1ccc(NC2c3ccccc3C(=O)N2c2ccc(C)cn2)cc1 (centres undefined) | ? | - | - | ? | - | -
CC(CCc1ccccc1)NC(=O)CCCn1ncn2c(cc3occc32)c1=O (centres undefined) | - | ? | - | - | - | -
CCCNC1=C(N(C(C)=O)c2cccc(F)c2)C(=O)c2ccccc2C1=O | 2.1µM | 1.3µM | ? | 2.6µM | 4.6µM | 8.2µM
COc1ccc(OC)c(CNS(=O)(=O)c2cn(C)cn2)c1 | - | - | - | - | - | -
Brc1ccc(OCc2ccccc2)c(CNCC2CCCO2)c1 (centres undefined) | 18µM | - | ? | ? | - | -
CC(C)CNS(=O)(=O)c1ccc(CCC(=O)N2CCC(C(N)=O)CC2)cc1 | - | - | - | - | - | -
O=C(COc1ccc(Br)cc1)Nc1ccc(C(=O)OC2CCCCC2)cc1 | ? | - | - | ? | . | .
O=C(CCCC(=O)Nc1cccc(Br)c1)N/N=C/c1cc([N+](=O)[O-])ccc1O | 5.17µM | ? | - | 5.8µM | ? | -
O=C(CCC(=O)OCC(=O)c1ccc([N+](=O)[O-])cc1)Nc1ccccc1Cl | ? | - | - | 18µM | - | -
COc1cc2ccc(CC(N)=O)cc2cc1OC | - | - | - | - | - | -
COc1ccc(CN2C[C@@H](CO)O[C@@H](n3cnc4c(NCCN(C)C)ncnc43)C2)cc1 | - | - | - | ? | - | -
CCn1c(/C=C/c2ccc(O)cc2)nc2ccccc2c1=O | 25.9µM | ? | - | ? | - | -
O=C(NCC1CC1)c1ccc2sc([C@@H]3O[C@H](CO)[C@H](O)[C@H](O)[C@H]3O)nc2c1 | - | - | - | - | - | -
O=C(c1cc(-c2ccc(F)cc2)no1)N1CCN(Cc2ccc3c(c2)OCO3)CC1 | 16µM | - | ? | ? | - | -
O=C(NC(Nc1ncc(S(=O)(=O)c2ccc([N+](=O)[O-])cc2)s1)(C(F)(F)F)C(F)(F)F)c1ccc(Cl)cc1 | 14.6µM | 20.6µM | ? | ? | ? | 3.26µM
O=C1C2CCCCC2C(=O)N1c1ccc(NC2CCN(Cc3ccccc3)CC2)c([N+](=O)[O-])c1 (centres undefined) | ? | - | ? | ? | - | -
COCCCNc1ncnc2sc(C(=O)N3CCCCC3)c(C)c12 | ? | . | . | -[9.04 µM] | . | .
COc1ccc(O)c(-c2cc(-c3ccc(F)cc3)n[nH]2)c1 | ? | - | - | - | 23µM | ?
C=Cc1ccc(CC2(C)C(=O)Nc3c(Cl)cccc32)cc1 (centres undefined) | ? | - | - | - | - | -
COc1ccc(Cl)cc1NC(=O)Cn1cnc2c1c(=O)n(C)c(=O)n2C | ? | - | - | ? | . | .
